{"source": "ChEMBL document CHEMBL3988442", "about": "“University of Dundee, Small-Polar-MMV Screening Library” (2021)", "note": "About 13,000 (27%) of roughly 48,000 compounds showed an effect of 50% or more. This is one part of the list."}
{"tested_on": "Wolbachia pipientis", "assay": "Anti-Wolbachia Cell-Based Screen", "type": "functional", "set-up": "scale not given: in the data most compounds retested in dose-response had high values", "conditions": "5 µM", "units": {"Percent Effect": "%"}}
{"compound": "O=C(c1cc2c([nH]c1=O)CCC2)N1CCCC1c1ccccn1", "note": "(stereo not drawn)", "Percent Effect": -3.505}
{"compound": "COc1c(CNCc2ccc(CN(C)C)cc2)c(C)nn1C", "Percent Effect": 4.116}
{"compound": "Cn1c(=O)c2cc(C(=O)NCc3ccncc3)ccc2n(C)c1=O", "Percent Effect": 119.1}
{"compound": "Cc1nc(C)c(CN2CCC(N(C)Cc3noc(C4CC4)n3)C2)s1", "note": "(stereo not drawn)", "Percent Effect": 84.99}
{"compound": "COCC1CC2(CCN(CC3CC3)CC2)CN1Cc1csc(C)n1.O=C(O)C(F)(F)F.O=C(O)C(F)(F)F", "note": "(stereo not drawn)", "Percent Effect": 2.06}
{"compound": "CC(C)(C)CN[C@@H]1CO[C@H](CNC(=O)c2ccncc2)[C@H]1O", "Percent Effect": -9.96}
{"compound": "Cc1ccc(C(=O)Cc2c(Cl)nc3n(C)c(=O)n(C)c(=O)n23)cc1", "Percent Effect": 91.64}
{"compound": "CCC(CC)NC(=O)Cn1nc(C)nc1-c1ccccc1", "Percent Effect": 0.4964}
{"compound": "CN1CCN(Cc2cccnc2)C2(CCN(c3ncccn3)C2)C1=O.O=C(O)C(F)(F)F.O=C(O)C(F)(F)F", "note": "(stereo not drawn)", "Percent Effect": -6.592}
{"compound": "Cc1ccc(C(=O)NCCCN(C)S(C)(=O)=O)c(=O)[nH]1", "Percent Effect": -1.59}
{"compound": "COc1cccc(F)c1C(=O)N1C[C@@H](CN(C)CCO)[C@@H](CO)C1", "Percent Effect": 0.09463}
{"compound": "CCn1cnnc1CNC(=O)N1CCN(Cc2ccsc2)CC1", "Percent Effect": 120.4}
{"compound": "Cn1cc(C2(C)CN(Cc3ccc(O)c(Cl)c3)CCO2)cn1", "note": "(stereo not drawn)", "Percent Effect": -11.09}
{"compound": "Cc1cnn(CC2CCCCN2C(=O)c2ccc3nnc(C)n3c2)c1", "note": "(stereo not drawn)", "Percent Effect": -9.496}
{"compound": "CCCOc1ccccc1CCCNc1ncnc2oc(C)nc12", "Percent Effect": -6.613}
{"compound": "Cc1cc(-c2cnn(CCNC(=O)Cc3ccccn3)c2C2CC2)on1", "Percent Effect": 116.9}
{"compound": "Cc1nc(NS(=O)(=O)c2cc(C)c(Br)cc2C)no1", "Percent Effect": 12.58}
{"compound": "Cc1cnc(N2CCCC3(COCCN(c4nccs4)C3)C2)nc1", "note": "(stereo not drawn)", "Percent Effect": -8.565}
{"compound": "Cc1cc(Nc2nc(C)cc(C)n2)cc(C2CCCN2)n1", "note": "(stereo not drawn)", "Percent Effect": 104}
{"compound": "CSCC[C@H](NC(=O)Cn1ccc2c(Cl)cccc21)C(=O)O", "Percent Effect": 2.833}
{"compound": "CCN1CCC(CC(=O)N2CCN(c3ccccc3OC)CC2C)CC1", "note": "(stereo not drawn)", "Percent Effect": 10.24}
{"compound": "Cc1cnccc1-c1cnn(CCNC(=O)c2ccncc2)c1C1CC1.Cl", "Percent Effect": 189.5}
{"compound": "N#Cc1ccccc1OCCN1CCCC(c2noc(C3CC3)n2)C1", "note": "(stereo not drawn)", "Percent Effect": 29.76}
{"compound": "c1ccc(Oc2nccc3occc23)c(CN2CCCCC2)c1", "Percent Effect": -8.744}
{"compound": "Cc1occc1C(=O)N1CC[C@H]2C[C@@H](c3nnc(C4CC4)o3)O[C@@H]2C1", "Percent Effect": 109}
{"compound": "CN(CCN1CCOCC1)C(=O)CCc1ccc(C(F)(F)F)cc1", "Percent Effect": -5.006}
{"compound": "Cc1nc(-c2ccccc2)sc1CSCCC(N)=O", "Percent Effect": 7.014}
{"compound": "Cc1ncncc1-c1ccnc(N)n1", "Percent Effect": 103.4}
{"compound": "CNC(=O)Cc1ccccc1NC(=O)C1CCCC1", "Percent Effect": 5.338}
{"compound": "Cc1cnn(CC(C)NCc2nc(-c3ccco3)no2)c1", "note": "(stereo not drawn)", "Percent Effect": 2.799}
{"compound": "Cc1nc(N(C)C)nc2c1COCC21CCN(C(=O)NCC(C)C)C1", "note": "(stereo not drawn)", "Percent Effect": 114.7}
{"compound": "CCc1nc(CN2CCCC(Cn3nc(C)nc3C)C2)no1", "note": "(stereo not drawn)", "Percent Effect": 81.07}
{"compound": "CCn1c(CN2CCCN(C(=O)OC)CC2)nc2c(F)cccc21", "Percent Effect": -3.965}
{"compound": "COc1cccc(-c2n[nH]c3c2CN(C(=O)C2=C(C)OCCO2)CC3)c1", "Percent Effect": 9.828}
{"compound": "CC(=O)Nc1nc(C2CCN(C(C)C)CC2)cs1", "Percent Effect": 119.6}
{"compound": "O=C(CN1CCC(c2ccnn2CCO)CC1)NCC1CC1", "Percent Effect": -5.639}
{"compound": "CC(C(=O)NCCCN1CCCCCC1=O)n1cncn1", "note": "(stereo not drawn)", "Percent Effect": -4.192}
{"compound": "O=C(c1c[nH]c2ncccc12)N1CCC(COc2ccccc2)CC1", "Percent Effect": -0.9312}
{"compound": "Cc1nn(C)c(Cl)c1C(=O)NCc1cccnc1N1CCOCC1", "Percent Effect": 97.98}
{"compound": "CCC(NS(C)(=O)=O)c1ccccc1OC", "note": "(stereo not drawn)", "Percent Effect": -5.645}
{"compound": "COc1ccccc1CC(C)(C)NC(=O)CC(F)(F)F", "Percent Effect": -8.852}
{"compound": "O=C(Cc1ccsc1)N1CCN(CC2CC2)c2ncccc2C1.O=C(O)C(F)(F)F", "Percent Effect": -24.66}
{"compound": "CC(NC(=O)N1CCN(CCc2ccccc2)CC1)c1nncn1C", "note": "(stereo not drawn)", "Percent Effect": -0.7448}
{"compound": "CCc1cn[nH]c1C1CCCN(C(=O)c2noc(C)c2COC)C1", "note": "(stereo not drawn)", "Percent Effect": -6.588}
{"compound": "OCC(CO)Nc1cccc(C(F)(F)F)n1", "Percent Effect": -11.08}
{"compound": "CN(Cc1ccsc1)Cc1ccc(C2CCCCO2)o1", "note": "(stereo not drawn)", "Percent Effect": 10.63}
{"compound": "Cc1cccc(C(=O)N2CCC(C(=O)c3cc(F)ccc3F)CC2)n1", "Percent Effect": 159.7}
{"compound": "Cc1cc(NCC2(O)CCOCC2)c2ccccc2n1", "Percent Effect": 18.91}
{"compound": "Cc1ccccc1-c1cncc(C2CCN(Cc3ccccn3)CC2)n1", "Percent Effect": 93.34}
{"compound": "CS(=O)(=O)NCCN1CCSCC1c1ccc(Cl)cc1", "note": "(stereo not drawn)", "Percent Effect": 7.054}
{"compound": "O=C(c1cc(F)cc(Cl)c1)N1C[C@@H]2CC[C@H](C1)N(Cc1ccccc1)C2", "Percent Effect": 106.3}
{"compound": "Cc1ccc(CN2CCOC3(CCCN(C(=O)c4ccco4)C3)C2)o1", "note": "(stereo not drawn)", "Percent Effect": -7.626}
{"compound": "OCCN1CCN(Cc2cc(Cl)cc3cccnc23)CC1", "Percent Effect": 0.645}
{"compound": "c1cnc(OCc2nnc3n2CCN(Cc2ccco2)C3)nc1", "Percent Effect": -5.792}
{"compound": "Cc1sc2nc(CCN)nc(N3CCS(=O)(=O)CC3)c2c1C", "Percent Effect": 5.115}
{"compound": "CCn1[nH]c(C)c2c(C(F)(F)F)cc(=O)nc1-2", "Percent Effect": -15.52}
{"compound": "CN1CCOC(C(=O)Nc2nc(-c3ccccc3F)n[nH]2)C1", "note": "(stereo not drawn)", "Percent Effect": -6.828}
{"compound": "Cc1nccn1CCCN1CCC(c2nccn2CC2CCC2)CC1", "Percent Effect": 81.99}
{"compound": "CCN(CC1CCCO1)C(=O)CSCC(=O)Nc1ccc(C)cc1", "note": "(stereo not drawn)", "Percent Effect": 18.9}
{"compound": "O=C(CN1CCN(C(=O)c2cccc(-c3ccoc3)c2)CC1)C1CC1", "Percent Effect": -1.743}
{"compound": "Cc1n[nH]c(C)c1CN1CC[C@@H]2[C@@H](CCC(=O)N2CCc2c[nH]cn2)C1", "Percent Effect": -6.371}
{"compound": "Cc1cc(C(=O)N2CCNC(=O)C2)c(C)n1CC(F)(F)F", "Percent Effect": -17.07}
{"compound": "CNC(=O)C(C)(C)CNC(=O)Nc1cc(C)ccn1", "Percent Effect": -2.642}
{"compound": "CCc1nsc(NC2CCCn3nc(CC)nc32)n1", "note": "(stereo not drawn)", "Percent Effect": 0.3299}
{"compound": "C1CCC(OCCN2CCN(CCOC3CCCCC3)CC2)CC1", "Percent Effect": 16.33}
{"compound": "OC1(CNCCc2nc3c(s2)CCCC3)CNCCOC1", "note": "(stereo not drawn)", "Percent Effect": 109}
{"compound": "COCCNCc1cc2c(C)cc(C)cc2n2c(=O)n(C)nc12", "Percent Effect": 88.13}
{"compound": "O=C(c1[nH]nc(C2CC2)c1Cl)N1CCN(C2CC2)CC1", "Percent Effect": -10.68}
{"compound": "O=C(CNC(=O)C1CC1)NCC(F)(F)F", "Percent Effect": -16.51}
{"compound": "CC(=O)Nc1nc(C(=O)Nc2ccc(F)cc2)cs1", "Percent Effect": -0.1776}
{"compound": "CCN(CC)C(=O)c1c(Br)cnn1CC", "Percent Effect": 113.9}
{"compound": "O=C(NCC1CC1)c1cnc(-c2ccccc2)nc1", "Percent Effect": -4.836}
{"compound": "COCCN1C(=O)CO[C@H]2CN(Cc3ccccc3Cl)C[C@@H]21", "Percent Effect": 128.8}
